Measurements reported in PubChem BioAssay (EPA / NIEHS).
Activity calls are given as the source filed them. Rule for the calls: active = hit-call score of the fitted dose curve at least 0.9, where 1 is the maximum; inactive = score below 0.9.

Tests used:
[1] = APR_HepG2_P-H2AX_72hr: Apredica 72-hour HepG2 Assay for H2AX Phosphorylation (AID 2282916); conditions: imaging, actives raise or lower the signal;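 note: phospho-histone H2A.x immunostain intensity per cell marking DNA damage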
Method in brief: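 Readout: phospho-H2A.x immunofluorescence (FITC secondary) plus Hoechst nuclear stain, high-content imaging at 20x, six fields/well. HepG2, 72 hr compound exposure, 0.39–200 uM, final DMSO 0.5% v/v. Gain or loss fitted relative to DMSO baseline.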

[2] = APR_HepG2_MitoMembPot_72hr: Apredica 72-hour HepG2 Assay for Mitochondrial Membrane Potential (AID 2282917); conditions: imaging, actives raise or lower the signal
Method in brief: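 HepG2 cells dosed 72 hr with compound at 0.39–200 uM in duplicate, 0.5% v/v DMSO final. Mitochondria stained with 250 nM MitoTracker Red CMXRos for 30 min before formaldehyde fixation, imaged by high-content fluorescence; bidirectional fit versus DMSO.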

[3] = APR_HepG2_MitoticArrest_72hr: Apredica 72-hour HepG2 Assay for Mitotic Arrest (AID 2282918); conditions: high-content imaging, actives raise or lower the signal
Method in brief: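 HepG2 cells treated 72 h at 0.39–200 uM, 0.5% DMSO final; formaldehyde-fixed, stained with Hoechst 33342 and phospho-histone H3 antibody, imaged by high-content fluorescence; bidirectional fit versus DMSO.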

[4] = APR_HepG2_P-H2AX_24hr: Apredica 24-hour HepG2 Assay for H2AX Phosphorylation (AID 2282920); conditions: high-content imaging, actives raise or lower the signal
Method in brief: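 HepG2 cells dosed 24 h at 0.39–200 uM (10 points, duplicate, 0.5% DMSO final). Formaldehyde-fixed and permeabilized, then immunostained for phospho-H2A.x with Hoechst. Fluorescence quantified by high-content imaging, fitted bidirectionally versus DMSO.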

[5] = APR_HepG2_StressKinase_24hr: Apredica 24-hour HepG2 Assay for Stress Kinase (AID 2282922); conditions: HepG2 stress kinase (phospho-c-Jun) imaging, actives raise or lower the signal
Method in brief: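 Read-out: phospho-c-Jun immunofluorescence (Cy3 secondary) quantified by high-content imaging at 20x, nuclei defined by Hoechst 33342. Human HepG2 liver cells dosed 24 hr, 0.39–200 uM, DMSO 0.5% v/v; gain or loss of signal fitted relative to DMSO.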

[6] = APR_HepG2_p53Act_72hr: Apredica 72-hour HepG2 Assay for p53 Activation (AID 2282923); conditions: high-content imaging, actives raise or lower the signal;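 note: average cellular p53 protein immunofluorescence intensity in HepG2 cells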
Method in brief: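 Readout: p53 immunofluorescence quantified by automated high-content imaging at 20x, six fields per well, nuclei located via Hoechst. Dosing ran 72 hr over ten concentrations from 0.39 to 200 uM; bidirectional curve fitting against DMSO baseline.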

[7] = APR_HepG2_MitoMass_72hr: Apredica 72-hour HepG2 Assay for Mitochondrial Mass (AID 2282924); conditions: high-content imaging, actives raise or lower the signal;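 note: MitoTracker Red CMXRos stain intensity per cell imaged as mitochondrial mass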
Method in brief: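 Read-out: MitoTracker Red fluorescence intensity from automated imaging (20x, six fields per well) in human HepG2 liver cells. Dosing ran 72 hr, 0.39–200 uM, 0.5% DMSO; bidirectional curve fitting versus DMSO baseline.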

[8] = APR_HepG2_NuclearSize_72hr: Apredica 72-hour HepG2 Assay for Nuclear Size (AID 2282925); conditions: high-content imaging, actives raise or lower the signal
Method in brief: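 Read-out: nuclear diameter from Hoechst 33342 images (ArrayScan, 20x, six fields/well), via cell-cycle image analysis. HepG2 were dosed 0.39–200 uM for 72 hr in 0.5% DMSO. Bidirectional fit relative to DMSO.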

[9] = APR_HepG2_StressKinase_72hr: Apredica 72-hour HepG2 Assay for Stress Kinase (AID 2282921); conditions: HepG2 stress kinase (phospho-c-Jun) imaging, actives raise or lower the signal
Method in brief: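 Phospho-c-Jun immunofluorescence measured by high-content imaging at 20x, six fields per well; bidirectional curve fitting against DMSO as baseline. Dosing: 0.39–200 uM, 72 h, 0.5% DMSO final.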

[10] = APR_HepG2_MicrotubuleCSK_72hr: Apredica 72-hour HepG2 Assay for Microtubule CSK Stabilty (AID 2282919); conditions: HepG2 microtubule cytoskeleton, high-content imaging, actives raise or lower the signal
Method in brief: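 HepG2, 72 hr cmpd exposure, 0.39–200 uM (10 pts, duplicate), 0.5% DMSO. 3.7% formaldehyde fix, 0.5% Triton perm, anti-alpha-tubulin/Cy5 plus Hoechst. HCS fluorescence intensity; bidirectional fit vs DMSO baseline; taxol as positive control.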

Measured: AC50

CCCCCCCCCC[N+](C)(C)[O-]
active: [2] 169 µM | [3] 75 µM
inactive: [1] | [4] | [5] | [6] | [7] | [8]

COc1ccc(C(=O)Nc2nc3ccccc3c(NCc3ccccc3)c2C#N)cc1
inactive: [9] | [5] | [6]
active: [1] 47.8 µM | [2] 1.45 µM | [3] 108 µM | [4] 106 µM | [7] 5.59 µM

Oc1ccccc1O
active: [1] 53.2 µM | [4] 67.9 µM
inactive: [9] | [5] | [6] | [8]

O=C(NS(=O)(=O)/C=C/c1cccs1)c1ccc(F)cc1Br
inactive: [2] | [3] | [10] | [4] | [9] | [5] | [7] | [8]

C/C=C/C=C/C(=O)O
active: [1] 93 µM | [3] 98.2 µM | [7] 47.5 µM
inactive: [2] | [4] | [9] | [5]

O=C(O)c1[nH]n(-c2ccc(S(=O)(=O)O)cc2)c(=O)c1N=Nc1ccc(S(=O)(=O)O)cc1
inactive: [2] | [3] | [10] | [4] | [9] | [5] | [6] | [7] | [8]

CC(=O)OC1CC(C)OC(C)O1 (stereo not drawn)
inactive: [1] | [2] | [3] | [4] | [9] | [5] | [7]

O=C(O)CN(CC(=O)O)CC(=O)O
inactive: [2] | [3] | [10] | [4] | [9] | [5] | [6] | [7]

CC(=O)[C@@]1(O)CC[C@H]2[C@@H]3CCC4=CC(=O)CC[C@]4(C)[C@H]3CC[C@@]21C
inactive: [1] | [2] | [3] | [4] | [9] | [5] | [7] | [8]

CCCCCCCCCCCCCCOS(=O)(=O)O
active: [1] 110 µM | [2] 110 µM | [3] 98.5 µM | [4] 114 µM | [6] 111 µM | [7] 121 µM
inactive: [9] | [5]

CC(C)NCC(O)c1ccc(O)c(O)c1 (stereo not drawn)
active: [1] 86.8 µM
inactive: [2] | [3] | [4] | [9] | [5] | [7] | [8]

CC(C)(C)c1ccccc1
inactive: [2] | [3] | [10] | [4] | [9] | [5] | [6] | [7]

CS(=O)(=O)c1ccc([C@@H](C[C@H]2CCC(=O)C2)C(=O)Nc2cnccn2)cc1Cl
active: [7] 43.7 µM
inactive: [2] | [3] | [10] | [4] | [9] | [5] | [6] | [8]

CCCCCCC(C=O)=Cc1ccccc1
inactive: [1] | [2] | [3] | [4] | [9] | [5] | [7]

Cc1cc(Cc2ccc(N)c(C)c2)ccc1N
inactive: [1] | [2] | [3] | [4] | [5] | [6]
active: [7] 67.3 µM

CO[C@@H]1COCC[C@@H]1N[C@@H]1CC[C@@](C(=O)N2CCc3ncc(C(F)(F)F)cc3C2)(C(C)C)C1
inactive: [1] | [2] | [3] | [4] | [5] | [6] | [7] | [8]

C=CCc1ccc(OC)c(OC)c1
inactive: [2] | [3] | [10] | [4] | [9] | [5] | [6] | [7] | [8]

COC(=O)CCC(=O)OC
inactive: [2] | [3] | [10] | [4] | [5] | [6] | [7]

Cn1cnc2c1c(=O)[nH]c(=O)n2C
inactive: [2] | [3] | [4] | [5] | [7]

NC(=Nc1ccccc1)Nc1ccccc1
active: [3] 22.8 µM | [9] 10.3 µM | [6] 23.4 µM
inactive: [2] | [4] | [5] | [7]

CCCCCCCCCCCCCCCCO
inactive: [2] | [3] | [10] | [4] | [5] | [7] | [8]

Nc1nc(=S)c2[nH]cnc2[nH]1
inactive: [2] | [4] | [9] | [5] | [7] | [8]
active: [3] 21 µM

O=C1c2c(O)cccc2Cc2cccc(O)c21
active: [2] 19.3 µM
inactive: [3] | [4] | [9] | [5] | [6] | [7]
